Screening data (PubChem)
esBAF inh: SWI/SNF esBAF complex inhibition. mouse ES cells, Bmi1-luciferase knock-in reporter, 24 h; 100% = twice the neutral-well signal. reporter increase, % at 12.5 µM. 350,000 tested, 2% active; in the data active = activation above about 40%; inconclusive = no clear call, values can overlap the other calls;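 note: 0% = median of the plate's neutral control wells and 100% = double that signal; a rise in the Bmi1 reporter signal indicates esBAF inhibition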
A3G deaminase: inhibitors of human APOBEC3G DNA deaminase | recombinant A3G, ssDNA deamination FAM/TAMRA fluorescence | inhibition, % at 20 µM | 330,000 tested, 0.28% active | AID 493012;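 active = inhibition of at least 40% at 20 µM, with no more than 30% in the related APOBEC3A deaminase screen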;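 note: plate controls were DMSO wells with A3G for no effect and wells lacking A3G enzyme for full effect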
Wnt act: activators of Wnt/beta-catenin signaling; Wnt/beta-catenin reporter cell assay, activator, plate reader; activation, % at 9.35 µM; 300,000 tested, 1.2% active; AID 743398; in the data active = activation above about 30%, passing the limit was not always enough; inconclusive = no clear call, values can overlap the other calls;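 note: 0% = neutral control wells and 100% = positive control wells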
A3A deaminase: inhibitors of human APOBEC3A DNA deaminase. recombinant A3A, FAM/TAMRA ssDNA deamination fluorescence. P31941. 330,000 tested, 0.41% active. inhibition, % at 20 µM;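 active = at least 40% inhibition at 20 µM here, with at most 30% in a related deaminase screen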;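 note: plate controls were A3A with DMSO for no effect and wells lacking A3A enzyme for full effect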
Target sequence (P31941 whole entry, looked up): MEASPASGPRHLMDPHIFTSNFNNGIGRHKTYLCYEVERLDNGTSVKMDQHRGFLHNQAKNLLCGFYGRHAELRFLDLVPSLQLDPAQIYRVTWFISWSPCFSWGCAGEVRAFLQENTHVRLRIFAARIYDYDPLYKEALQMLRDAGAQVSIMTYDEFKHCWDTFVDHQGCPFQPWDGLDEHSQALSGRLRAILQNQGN
PHOSPHO1 block: PHOSPHO1 (human) inhibition. recombinant PHOSPHO1, absorbance phosphatase assay. inhibition, % at 13.3 µM. 290,000 tested, 1.1% active; in the data active = inhibition above about 60%
Target sequence (Q8TCT1 whole entry, looked up): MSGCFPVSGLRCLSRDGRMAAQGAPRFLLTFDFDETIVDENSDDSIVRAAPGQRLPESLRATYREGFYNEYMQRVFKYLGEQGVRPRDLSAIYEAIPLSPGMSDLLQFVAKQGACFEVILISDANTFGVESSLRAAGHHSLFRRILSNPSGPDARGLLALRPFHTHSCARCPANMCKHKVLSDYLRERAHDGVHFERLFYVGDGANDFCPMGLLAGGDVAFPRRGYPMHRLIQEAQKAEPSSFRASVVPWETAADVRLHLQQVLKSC
MITF act: activators of MITF-driven TRPM1 promoter activity in SK-MEL-5 cells. AID 588334. 300,000 tested, 0.75% active. activation, % at 12.5 µM. SK-MEL-5 TRPM1-promoter luciferase, 24 h; % of positive control, neutral wells = 0;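 active = mean activation of at least 80% with every replicate also reaching 80%; inconclusive = mean reaches 80% but some replicate falls short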;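 note: 0% = neutral control wells and 100% = parthenolide positive control wells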
Numbers without * were called inactive; ? = inconclusive; · = no result given. Most compounds without a hit are left out; they make up all but 3.6% or so of the library.

SMILES | esBAF inh | A3G deaminase | Wnt act | A3A deaminase | PHOSPHO1 block | MITF act
CCCC1CCc2c(sc(N)c2C(N)=O)C1 (stereo not given) | -1.2 | -11.2 | · | -8.3 | 95.4* | -11.9
Nc1cc2c(cc1Br)-c1ccccc1C2=NO | 62.6* | · | 33.5* | · | · | 15.7
Cc1ccc(C)c(CSc2nnc(-c3ccccn3)n2N)c1 | 8.9 | -5.2 | -4.2 | -2.0 | 20.8 | ·
Cc1cc(C(F)(F)F)nn1CC(=O)NNC(=S)Nc1ccc(F)cc1 | · | -4.4 | · | -1.6 | 85.8* | -4.9
Cc1ccccc1-c1cc(C(=O)N/N=C/c2cccnc2)c2ccccc2n1 | -6.3 | -3.2 | -1.5 | -0.4 | 65.8* | -9.2
O=C(Nc1ccc(Oc2cccnc2)cc1)c1ccccc1Cl | · | -3.7 | 2.1 | -1.7 | -15.0 | 18.5
COc1ccc(NC(=O)c2cc3ccccc3o2)cc1 | 58.4* | -5.2 | 3.6 | -2.4 | -7.5 | 54.6
COc1cc(/C=N/OCC(=O)NC2CCCCC2)ccc1OCc1ccccc1 | · | -5.4 | 17.7 | 0.8 | -2.2 | 12.1
C[C@@H]1CN([C@H](C)CO)C(=O)c2cc(NC(=O)Cc3cn(C)c4ccccc34)ccc2O[C@@H]1CN(C)Cc1ccc(Oc2ccccc2)cc1 | -2.9 | · | · | · | · | ·
Cc1ccc(S(=O)(=O)N(C)C[C@H]2OCCCC[C@H](C)Oc3ccc(NC(=O)Nc4ccccc4)cc3C(=O)N([C@H](C)CO)C[C@H]2C)cc1 | 3.9 | · | · | · | · | ·
C/C=C/c1cnc2c(c1)C(=O)N([C@H](C)CO)C[C@@H](C)[C@@H](CN(C)C(=O)c1cccc(F)c1)O2 | -6.9 | · | · | · | · | ·
Cc1ccnc(Nc2nc(-c3ccc(O)cc3)cs2)c1 | 49.8* | -5.5 | 16.7 | -0.5 | 26.5 | 59.8
O=C(Cc1ccncc1)NCC[C@@H]1CC[C@@H](NC(=O)C2CCC2)[C@@H](CO)O1 | -5.8 | · | · | · | · | ·
Cc1ccc(S(=O)(=O)N(C)C[C@@H]2OCCCC[C@H](C)Oc3ccc(NC(=O)c4ccccc4)cc3C(=O)N([C@H](C)CO)C[C@@H]2C)cc1 | 1.9 | · | · | · | · | ·
C[C@@H]1CN([C@H](C)CO)C(=O)Cc2cc(NS(=O)(=O)c3ccc(F)cc3)ccc2O[C@@H]1CN(C)C(=O)Nc1cccc2ccccc12 | 1.0 | · | · | · | · | ·
Cc1n[nH]c(=S)n1-c1ccccc1 | · | -7.9 | -4.1 | -5.0 | 89.5* | -4.7
O=C(Nc1nc(-c2ccc(F)cc2)cs1)C1CCCO1 (stereo not given) | · | 0.2 | 44.7* | 0.7 | -4.0 | 85.1*
C/C(=N/NC(=O)c1cc2ccccc2cc1O)C1C(=O)c2ccccc2C1=O | 50.5* | -3.9 | -3.0 | -1.2 | 17.9 | -4.8
O=C(Nc1ccccc1)N1CCCCN2[C@H](CO)[C@H](c3ccc(-c4ccncc4)cc3)[C@H]2C1 | 2.1 | · | · | · | · | ·
CCN(C(=O)Cn1cc(C(=O)C(=O)N2CCOCC2)c2ccccc21)c1ccccc1 | -4.4 | -7.3 | -1.7 | -2.6 | 72.8* | -1.8
C[C@H](O)C#Cc1ccc([C@H]2[C@H](CO)N3CCCCN(C(=O)c4ccc5c(c4)OCO5)C[C@@H]23)cc1 | 3.3 | · | · | · | · | ·
N#CCC(=O)Nc1ccc(C(=O)OCC(=O)c2ccc3c(c2)OCO3)cc1 | 46.6* | 1.5 | 39.1* | -4.5 | · | 69.4
Cc1ccccc1NC(=O)Nc1ccc2c(c1)C(=O)N(C)[C@@H]1CC[C@@H](CC(=O)O)O[C@@H]1CO2 | -2.6 | · | · | · | · | ·
O=C(CN1CCOCC1)N1[C@@H]2CNc3ccccc3[C@@H]2[C@@H]1CO | -0.8 | · | · | · | · | ·
O=C1c2ccccc2C(=O)N1CCCOc1ccccc1 | ? | -7.9 | 7.8 | -3.0 | 3.7 | 29.4
SMILES | esBAF inh | A3G deaminase | Wnt act | A3A deaminase | PHOSPHO1 block | MITF act
Cc1ccc(-c2nc3ccccn3c2NCc2ccc3c(c2)OCO3)cc1 | 43.7* | -2.7 | ? | -2.6 | -0.1 | 32.1
CN1C(=O)c2cc(NC(=O)NC3CCCC3)ccc2OC[C@@H]2O[C@@H](CC(=O)NC3CCC3)CC[C@H]21 | -5.3 | · | · | · | · | ·
COc1ccc(-c2nc3ccc(C)cn3c2NCc2ccc3c(c2)OCO3)cc1 | 13.6 | -5.7 | ? | -7.1 | -10.2 | 12.2
COc1ccc(-c2noc(-c3ccc(Cl)cc3[N+](=O)[O-])n2)cc1OC | · | -2.4 | 21.4 | -0.9 | 8.2 | 70.7
O=C(O)c1ccc(NCc2cccnc2)cc1 | 97.3* | -4.7 | 45.9* | -0.3 | 5.5 | -11.8
COc1ccc(C2=CN(Cc3ccccc3)C(c3ccccc3)CC2=O)cc1 (stereo not given) | 19.0 | -1.9 | 19.3 | -1.8 | · | 99.9*
CN1c2ccc(C#Cc3cccnc3)cc2[C@H]2[C@H](CCN2C(=O)CN2CCOCC2)[C@@H]1CO | 5.3 | · | · | · | · | ·
CCOc1ccccc1Nc1nc(-c2sc(NC(=O)c3cccc(Cl)c3)nc2C)cs1 | 64.4* | 8.8 | -0.3 | 0.2 | 53.4 | 16.0
O=C(Nc1ccc(-c2csc(Nc3cccc(C(F)(F)F)c3)n2)cc1)c1ccccc1 | 0.5 | -9.8 | -9.4 | -2.8 | 26.5 | -16.6
COc1cccc2cc(C(=O)N3CCCCC3C)c(=O)oc12 (stereo not given) | -3.5 | -4.9 | · | -14.4 | 14.1 | -0.7
CCOC(=O)C1(Cc2cccc(Cl)c2)CCCN(C(=O)c2ccc(C)nc2)C1 (stereo not given) | · | -3.6 | -0.9 | 0.7 | 62.8* | 0.2
O=C(NCCS(=O)(=O)NCCc1ccccc1)c1ccc2c(c1)OCO2 | · | -6.6 | -1.1 | 0.3 | · | 107.8*
NS(=O)(=O)c1ccc(NCC2COc3ccccc3O2)c([N+](=O)[O-])c1 (stereo not given) | · | -5.5 | -0.1 | -2.5 | 34.9 | 8.0
CO[C@@H]1CC[C@@H]2CCOc3c(C#N)cccc3C(=O)N(C)[C@H](C)C(=O)N(C)C[C@H]1O2 | -0.5 | · | · | · | · | ·
CCc1c(C(=O)Nc2ccc(OC)cc2)[nH]c(C)c1C(C)=O | 28.8 | -7.8 | 21.6 | -2.7 | 2.3 | ·
Cc1ccc(C(=O)NC2CCC(C)CC2)o1 (stereo not given) | 54.6* | -4.5 | 20.5 | -4.0 | · | 38.1
Cc1ccc2[nH]c(C(=O)N3CCCCC3)cc2c1 | 57.9* | -5.3 | 12.7 | -7.1 | 13.0 | 44.5
CC(=O)c1ccc(NC(=O)C[n+]2ccc(N(C)C)cc2)cc1 | 11.4 | -2.9 | -0.7 | -4.7 | 39.0 | ·
O=C(NC1Cc2ccccc2C1)[C@H]1[C@H](CO)[C@H]2Cn3c(cccc3=O)[C@H]2N1C(=O)C1CC1 | -2.1 | · | · | · | · | ·
Cn1nnc(-c2ccc(OCc3ccccc3F)cc2)n1 | 3.0 | -9.0 | 37.7* | -2.5 | 0.1 | 59.9
O=C(CCn1cnc2ccccc21)N/N=C/c1ccccc1O | 52.5* | -3.3 | 10.1 | -1.2 | 12.3 | 19.9
CCCn1cnc2c(SCc3ccccc3F)nc(N)nc21 | 53.3* | · | -1.0 | · | · | 60.9
CO[C@@H]1CN(C)C(=O)c2ccc(NC(=O)C3CCOCC3)cc2OC[C@H](C)N(Cc2cccnc2)C[C@H]1C | 0.1 | · | · | · | · | ·
Cc1c(C(=O)NCc2ccoc2)oc2ccc3c(c12)C(=O)CC(C)(C)O3 | 103.9* | 7.0 | · | -0.4 | 5.7 | 51.7
Cn1cc(CCNC(=O)c2ccc3nc(Cc4ccccc4F)oc3c2)cn1 | 75.3* | -9.6 | 32.8* | -8.5 | 23.5 | 125.1*
Cc1ccc2nc(/C(C#N)=C\c3ccc(N4CCOCC4)o3)[nH]c2c1 | · | -30.1 | · | -13.5 | -11.9 | 74.4
